Compound activity: PubChem, National Center for Advancing Translational Sciences (NCATS)
Pin1 inh – inhibitors of human Pin1. Q13526. Pin1 FP peptide displacement, HiFluor488, 10 min. Potency, µM (titrated, usually from 115 µM), inactives show at the top dose activity, negative = inhibition, most hits filed as inhibitors. hit rate 0.009% among 390,000. AID 504891; active = well fitted inhibition curve with a large enough effect in the polarisation, with a control signal flat, not every such curve was filed as active; inconclusive = small, poorly fitted or top-dose-only effect, or effect the other way, or a change in a side signal; inactive = no such curve, though single readings can be large or run the other way; the % refers to the polarisation
Target sequence (Q13526 whole entry, looked up): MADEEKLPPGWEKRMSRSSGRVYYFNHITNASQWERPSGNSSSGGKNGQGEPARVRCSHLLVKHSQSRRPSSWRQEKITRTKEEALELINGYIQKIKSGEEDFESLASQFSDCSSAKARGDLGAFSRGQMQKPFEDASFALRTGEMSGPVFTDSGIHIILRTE
GLS inh – blocks human kidney-isoform glutaminase activity; O94925; GLS enzymatic activity, qHTS titration; Potency, µM (top dose mostly 45.5 µM), without a hit: at the top dose activity change, negative = inhibition, actives largely listed as inhibitors; hit rate 0.21% among 410,000; AID 624170
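hKGA in 45 mM KH2PO4 pH 8.2, 0.02% Tween-20 with pin-transferred compounds; 1 mM L-glutamine (stock) plus glutamate oxidase/HRP/Amplex Red coupling added. Fluorescence read initially and after 30 min at RT.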
Tb PFK block – inhibitors of T. brucei phosphofructokinase; T. brucei PFK, ADP-Glo luminescence; O15648; Potency, µM (top dose mostly 57.5 µM), without a hit: top-dose activity, negative = inhibition, actives largely listed as inhibitors; hit rate 0.17% among 330,000;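 also: 0% = uninhibited 1x PFK enzyme wells and -100% = no-enzyme wells; nearly all actives have a fitted effect of over 60% in size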
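In TEA buffer at pH 8.0 with 5 mM MgCl2, enzyme (1.25 nM) converted F6P (0.5 mM) and ATP (0.1 mM) for 45 min at room temperature. ADP product was read by luciferase luminescence.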
PGK inhibitor – blocks T. brucei phosphoglycerate kinase | PGK/GAPDH coupled, Kinase-Glo luminescence, 60 min | Potency, µM (doses to about 57.5 µM), for inactives: at the top dose activity change, negative = inhibition, usual class: inhibitors | hit rate 0.043% among 380,000 | AID 602233; also: nearly all actives have a fitted effect of over 60% in size
Target sequence (P07378 whole entry, looked up): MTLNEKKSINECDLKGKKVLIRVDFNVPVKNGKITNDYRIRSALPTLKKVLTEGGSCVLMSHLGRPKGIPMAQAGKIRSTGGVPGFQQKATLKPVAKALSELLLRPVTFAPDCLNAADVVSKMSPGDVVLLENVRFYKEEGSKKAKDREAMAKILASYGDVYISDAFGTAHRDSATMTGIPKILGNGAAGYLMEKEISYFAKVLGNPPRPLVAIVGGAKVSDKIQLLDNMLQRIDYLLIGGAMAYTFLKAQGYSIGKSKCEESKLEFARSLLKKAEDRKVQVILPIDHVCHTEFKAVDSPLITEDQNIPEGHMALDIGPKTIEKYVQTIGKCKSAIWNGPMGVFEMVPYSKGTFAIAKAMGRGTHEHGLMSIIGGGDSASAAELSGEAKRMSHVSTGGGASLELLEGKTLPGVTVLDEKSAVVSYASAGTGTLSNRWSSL
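Luminescent ATP detection (Kinase-Glo Plus) follows a 60-minute room-temperature incubation, with wells lacking PGK as controls. Buffer: 100 mM TEA (pH 7.6), 5 mM MgCl2, 0.01% Tween-20. Coupling enzyme GAPDH (100 nM final) supplies unstable 1,3-BPG in-well.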
VDR inhibitor – vitamin D3 receptor (human) inhibition; P11473; VDR-SRC2-3 peptide fluorescence polarization, 2 h; Potency, µM, for the others: max response, negative = inhibition, hits mostly inhibitors; hit rate 0.93% among 400,000; AID 504847
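Signal is fluorescence polarization, reporting how far test compounds block the interaction of VDR with the SRC2-3 coregulator peptide after a 2 h room-temperature incubation.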
* hit, by the source's call; i = inactive; ? = inconclusive; · = no result shown. Only some compounds are listed: those with a hit (about 1.1% of all), similar ones and a draw of the others. Unless noted, calls follow the shape of the dose curve; as a rule, active = well fitted curve in the direction sought with a large enough effect; inconclusive = small, poorly fitted or top-dose-only effect, or another doubt; inactive = no such curve, though single readings can be large; an effect the other way counts as inactive or inconclusive. Unless noted, % is scaled to controls: 0 for no effect and ±100 for the full control effect; potency is read from the fitted curve at half-maximal effect.

SMILES	Pin1 inh	GLS inh	Tb PFK block	PGK inhibitor	VDR inhibitor
CCN1CC(C)(C)N(C(=O)c2ccccc2)CC1(C)C	-10%	20%	·	-3%	-11%
CN1C(=O)C2CCCCN2c2ccc(C(=O)NCc3ccccc3Br)cc21 (stereo unspecified)	-2%	-7%	·	i	14%
CSc1ccc(-c2sc(Nc3cccc4ccccc34)n[n+]2-c2ccccc2)cc1	1%	1%	0%	i	79µM*
CN1OC[C@@H]2CN[C@H](c3ccc(-c4cc5ccccc5o4)cc3)C[C@@H]21	·	3%	·	-1%	·
CCS(=O)(=O)N1CC(=O)N(c2ccc(Cl)cc2)C(C)(C(=O)NC2CCCCC2)C1 (stereo unspecified)	-1%	0%	·	-7%	7%
CN(C)c1ccc(-c2cc(Nc3ccc(F)cc3)ncn2)cc1	·	·	·	·	45µM*
COc1ccc(C2c3c(-c4ccccc4)n[nH]c3C(=O)N2c2ccc(C(=O)O)cc2)cc1 (stereo unspecified)	0%	1%	2%	8%	5%
Cc1cc2ccccn2c1C(=O)c1ccc(N/N=C/c2ccc(C(=O)O)cc2)c([N+](=O)[O-])c1	-1%	10µM*	-13%	?	-8%
O=c1c(-c2ccc3c(c2)OCCO3)coc2cc(O)cc(O)c12	-6%	8%	-16%	0%	-7%
CCOC1=C2CN(S(=O)(=O)c3ccc(C)cc3)[C@H](c3cccc4ccccc34)C[C@H]2C(C#N)(C#N)C(C#N)(C#N)C1	·	-11%	·	·	·
C=CCN=C1S/C(=C/c2cccc([N+](=O)[O-])c2)C(=O)N1CC=C	1%	-4%	-16%	-1%	-21%
O=[N+]([O-])c1ccc(NNC(=S)Nc2ccccc2)cc1	8%	17%	-27%	-10%	45µM*
CCOc1ncccc1C(=O)Nc1cc(S(=O)(=O)N(CC)CC)ccc1N1CCOCC1	4%	-2%	0%	6%	79µM*
Cc1ccccc1OCC(=O)N/N=C/c1ccc(N2CCOCC2)o1	2%	-6%	-6%	-3%	40µM*
CCc1ccc(NC(=O)c2sc(-n3nc(C)c(Cc4ccc(OC)cc4)c3C)nc2C)cc1	-4%	-11%	·	7%	14%
Cc1ccc(N=c2ssnc2Cl)cc1	-1%	50%	-16%	-1%	28µM*
S=c1[nH]nc2n1CCCN2	1%	11µM*	0%	-5%	-2%
CC1=[N+](C)c2ccc3ccccc3c2C1(C)C	-6%	2%	1%	-2%	45µM*
CC(C)(C)c1cc(CCC(=O)NCCc2ccccn2)cc(C(C)(C)C)c1O	-6%	10µM*	2%	-5%	-19%
Brc1ccc2nc(-c3ccco3)c(Cc3ccccc3)n2c1	·	-1%	·	·	·
COc1cccc2cc(C(=O)NCCc3c(C)[nH]c4ccc(F)cc34)c(=O)oc12	8%	-1%	·	i	-11%
CCOC(=O)c1c(NC(=O)C2CCCO2)sc(C(N)=O)c1C (stereo unspecified)	6%	13%	0%	2%	-6%
CCN(CC)S(=O)(=O)c1ccc(N2CCOCC2)c(NS(=O)(=O)c2ccc(C(C)C)cc2)c1	-3%	-22%	-9%	-9%	35µM*
COc1ccc(C=C2C(=O)OC(C)(C)OC2=O)cc1OC	10%	2%	-2%	-4%	-3%
CCOC(=O)c1c(N)sc2c1CCN(Cc1ccccc1)C2	·	-12%	·	·	40µM*
SMILES	Pin1 inh	GLS inh	Tb PFK block	PGK inhibitor	VDR inhibitor
CN(C)S(=O)(=O)N(CC(=O)NCc1ccccc1)c1ccccc1	2%	10%	-10%	·	6%
O=C1C(=Cc2ccncc2)CCCc2ccccc21	·	8%	·	i	·
Cc1c(/C=C2\NC(=O)NC2=O)c2ccccc2n1C	-1%	13µM*	0%	i	-11%
COc1ccc(-c2nnc3n2N=C(c2c(OC)cccc2OC)CS3)cc1OC	4%	·	·	·	·
O=C(O)CN1C(=O)/C(=C\c2cc(Br)ccc2OCc2ccc([N+](=O)[O-])cc2)SC1=S	·	-3%	?	?	35µM*
CC(=O)C(=Cc1cccc(C#N)c1)C(=O)c1ccccc1	·	11µM*	·	·	·
Cc1cc(C)c(S(=O)(=O)c2ccccc2C)c(Cl)n1	-12%	13µM*	0%	i	17%
COc1ccc(C2NC(=O)c3sc(=S)n(-c4ccccc4)c3N2)cc1 (stereo unspecified)	4%	12%	-5%	i	79µM*
CN(C)/C=C1\C(=O)ON=C1c1ccccc1	-2%	0%	-3%	7%	-18%
CC1CCc2c(sc(NC(=O)CCCn3cnc([N+](=O)[O-])n3)c2C(N)=O)C1 (stereo unspecified)	-1%	0%	2%	i	-14%
O=C(/C=C/c1ccc(O)c(O)c1)O[C@H](Cc1ccc(O)c(O)c1)C(=O)O	·	·	17µM*	·	·
COc1cc(NC(=O)CCS(=O)(=O)c2nc(-c3cccs3)cc(C(F)(F)F)n2)cc(OC)c1OC	7%	7%	-8%	-3%	?
CC(C)C(=O)N1CCC1(C)C(=O)NCc1ccc(F)cc1Cl (stereo unspecified)	·	-3%	·	·	·
O=C1NC(=S)CN1c1ccccc1	?	8%	-14%	-1%	32µM*
C=CC(C1=CC(=O)C(OC)=CC1=O)c1ccc(OC)cc1 (stereo unspecified)	·	·	·	·	11µM*
COc1ccc(-c2nc3c(C#N)c[nH]n3c2NC2CCCC2)c(OC)c1	2%	13µM*	·	0%	12%
Cc1cccc(OCC(=O)NC(Cc2ccccc2)C(=O)O)c1 (stereo unspecified)	-11%	13%	0%	0%	-2%
CSc1cccc(NC(=O)C2CCN(S(=O)(=O)c3ccc4c(c3)CCCN4C(=O)C3CCC3)CC2)c1	23%	3%	·	3%	9%
O=c1c(-c2ccccc2)nc2cnc(Oc3cccc(Cl)c3)nc2n1C[C@H]1CCCO1	·	·	·	·	-2%
Cc1nc2nc(CCNS(=O)(=O)c3ccc(Cl)cc3)cn2nc1C	-5%	2%	-3%	-5%	89µM*
COc1ccccc1NC(=O)CSc1oc(-c2ccccc2)nc1S(=O)(=O)c1ccccc1	52%	0%	·	-3%	9%
COc1ccc(NC(=O)COc2ccc(S(=O)(=O)NC3CCCCC3)cc2)cc1OC	3%	1%	·	-3%	-21%
COc1ccc2c(c1)Cc1sc(NC(=O)c3ccccc3C)nc1-2	-5%	7%	·	·	25µM*
COc1cc(-c2csc(N3CCC(C(N)=O)CC3)n2)cc(OC)c1OC	0%	·	·	·	·
CCC(=O)Nc1cccc(C(=O)/C=C/c2ccc(F)cc2)c1	?	7%	-2%	-5%	?
